# Reference: PubChem BioAssay (NCATS)
# Records with an inconclusive call do not appear. Where a call stands in place of a potency, no number is given. Calls of active or inactive are those of the source. Calls come from the whole dose curve; as a rule, active = well fitted curve in the direction sought with a large enough effect; inconclusive = small, poorly fitted or top-dose-only effect, or another doubt; inactive = no such curve, though single readings can be large; an effect the other way counts as inactive or inconclusive.
# Legend:
# [1] = target: DNA repair nuclease/redox regulator APEX1 (Homo sapiens) (UniProt P27695); assay: qHTS Validation Assay for Inhibitors of the Human Apurinic/apyrimidinic Endonuclease 1 (APE1) (AID 1705; note: potency is the fitted concentration of half-maximal effect)
# Outline: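 qHTS, 1536-well. APE1 + cpd 15 min RT → 50 nM TAMRA/BHQ-2 THF-abasic dsDNA substrate → kinetic fluorescence, 3 reads/60 s; delta(read3−read1) = reaction progress. No-enzyme buffer = negative control.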
# [2] = Counterscreen for APE1 Inhibitors: Fluorescent Dye Displacement Validation Assay (AID 1707)
# Outline: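 Reaction mixture of 250 nM Thiazole Orange and 50 nM double-stranded abasic-site DNA was dispensed, compounds were pin-transferred, and fluorescence was read at endpoint (480 nm ex, 540 nm em). Reduced fluorescence indicated dye displacement by DNA binding.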
# [3] = target: Endonuclease 4 (Escherichia coli (strain K12)) (UniProt P0A6C1); assay: Counterscreen for APE1 Inhibitors: qHTS Validation Assay for Inhibitors of Endonuclease IV (AID 1708)
# Outline: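 The reaction buffer contained 50 mM Tris-HCl pH 7.5, 50 mM NaCl, 2 mM MgCl2, 1 mM DTT and 0.01% Tween-20. Incision of a 50 nM fluorophore/quencher THF substrate by 2 nM enzyme was measured kinetically.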
# [4] = qHTS for differential inhibitors of proliferation of Plasmodium falciparum line 7G8 (AID 1815);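 note: parasite growth measured after three days of incubation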; note: potency is the fitted concentration of half-maximal effect
# [5] = qHTS for differential inhibitors of proliferation of Plasmodium falciparum line GB4 (AID 1816); settings: Potency: Plasmodium falciparum GB4 proliferation inhibition;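 note: parasite growth measured after 72 h incubation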; note: potency is the fitted concentration of half-maximal effect
# [6] = qHTS for differential inhibitors of proliferation of Plasmodium falciparum line 3D7 (AID 1876); note: potency is the fitted concentration of half-maximal effect
# [7] = qHTS for differential inhibitors of proliferation of Plasmodium falciparum line D10 (AID 1877);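 note: parasites grown with compound for 72 h before DNA staining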; note: potency is the fitted concentration of half-maximal effect
# [8] = qHTS for differential inhibitors of proliferation of Plasmodium falciparum line Dd2 (AID 1882); settings: Potency: Plasmodium falciparum Dd2 proliferation inhibition; note: nearly all actives have a fitted effect of over 65% in size; note: potency is the fitted concentration of half-maximal effect
# Outline: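 RBC culture, 0.3% parasitemia / 2.5% Hct final; cpd added by pin tool in DMSO; 72 h, 37 C, 5% CO2; lysis buffer + SYBR Green I, o/n RT dark; FI 485/535; norm. to artemisinin 0.29 uM and DMSO.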
# [9] = qHTS for differential inhibitors of proliferation of Plasmodium falciparum line W2 (AID 1883); settings: Potency: Plasmodium falciparum W2 proliferation inhibition;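 note: parasites grown with compound for 72 h before lysis and staining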; note: potency is the fitted concentration of half-maximal effect
# [10] = qHTS for differential inhibitors of proliferation of Plasmodium falciparum line HB3 (AID 1886); settings: Potency: Plasmodium falciparum HB3 proliferation inhibition;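 note: parasites grown with compound for 72 h before SYBR Green readout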; note: potency is the fitted concentration of half-maximal effect
# DNA repair nuclease/redox regulator APEX1 (Homo sapiens), sequence (P27695 whole entry, looked up): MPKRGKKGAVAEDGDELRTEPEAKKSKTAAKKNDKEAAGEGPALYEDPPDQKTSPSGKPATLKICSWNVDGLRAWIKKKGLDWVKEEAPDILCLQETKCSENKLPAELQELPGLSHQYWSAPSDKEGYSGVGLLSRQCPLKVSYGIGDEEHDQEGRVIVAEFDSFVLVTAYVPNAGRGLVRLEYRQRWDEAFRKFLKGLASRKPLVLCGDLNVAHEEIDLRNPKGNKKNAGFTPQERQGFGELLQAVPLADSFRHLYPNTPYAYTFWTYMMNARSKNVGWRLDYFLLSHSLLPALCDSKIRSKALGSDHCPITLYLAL
Structure (SMILES),Potency [1],Potency [2],Potency [3],Potency [4],Potency [5],Potency [6],Potency [7],Potency [8],Potency [9],Potency [10]
CC1(C)CCC=[N+]1[O-],inactive,inactive,inactive,inactive,inactive,inactive,inactive,inactive,inactive,inactive
Oc1cc2c(cc1O)CN(C(=S)NCCc1ccc(Cl)cc1)CCC2,inactive,inactive,inactive,8.91 µM (active),,,12.6 µM (active),8.91 µM (active),,8.91 µM (active)
CCCN(CC1CC1)c1nc(C)nc(Nc2c(Cl)cc(Cl)cc2Cl)c1Cl,inactive,inactive,inactive,3.55 µM (active),3.98 µM (active),2.82 µM (active),3.98 µM (active),11.2 µM (active),3.16 µM (active),4.47 µM (active)
CN1[C@@H](CC(=O)c2ccccc2)CCC[C@H]1C[C@H](O)c1ccccc1,inactive,,,,,,,,,
COC1=C(OC)C(=O)c2ccccc2C1=O,inactive,inactive,inactive,8.91 µM (active),10 µM (active),10 µM (active),11.2 µM (active),,11.2 µM (active),11.2 µM (active)
N#C/C(=C\c1ccc(O)c(O)c1)C(=O)NCc1ccccc1,inactive,inactive,inactive,12.6 µM (active),11.2 µM (active),10 µM (active),17.8 µM (active),,11.2 µM (active),11.2 µM (active)
N#C/C(=C\c1ccc(O)c(O)c1)C(=O)c1ccc(O)c(O)c1,0.282 µM (active),inactive,inactive,,,10 µM (active),,,12.6 µM (active),12.6 µM (active)
O=c1[nH]c2cc([N+](=O)[O-])c([N+](=O)[O-])cc2[nH]c1=O,inactive,inactive,inactive,inactive,inactive,inactive,inactive,inactive,,inactive
C[C@@H](CN1CCC(Cc2ccccc2)CC1)[C@@H](O)c1ccc(O)cc1,inactive,inactive,inactive,10 µM (active),14.1 µM (active),,,,4.47 µM (active),inactive
NCCCS(=O)(=O)O,inactive,inactive,inactive,,,,,,11.2 µM (active),
CN1CCc2ccccc2Cc2[nH]c3ccccc3c2CC1,inactive,inactive,inactive,7.08 µM (active),10 µM (active),7.08 µM (active),12.6 µM (active),12.6 µM (active),5.62 µM (active),10 µM (active)
O=C(O)c1cc(=O)c2c(Cl)cc(Cl)cc2[nH]1,inactive,inactive,inactive,inactive,inactive,inactive,inactive,inactive,inactive,inactive
CCCCCCCCCCCCCCCCCC(=O)NCC(COP(=O)([O-])OCC[N+](C)(C)C)OCC (stereo unspecified),inactive,inactive,inactive,inactive,inactive,inactive,14.1 µM (active),inactive,,inactive
CC(C)NC[C@H](O)COc1cccc2[nH]ccc12,inactive,,,,,,,,,
CCCn1c(=O)c2[nH]c(-c3ccc(OCC(=O)NCCN)cc3)nc2n(CCC)c1=O,inactive,inactive,inactive,,10 µM (active),,,,12.6 µM (active),
NC(=O)C(=O)O,inactive,inactive,inactive,inactive,inactive,inactive,inactive,inactive,inactive,inactive
NC[C@@H]1O[C@H](C23CC4CC(CC(C4)C2)C3)Cc2c1ccc(O)c2O,inactive,inactive,inactive,2 µM (active),2 µM (active),2.24 µM (active),3.16 µM (active),8.91 µM (active),2.24 µM (active),2.82 µM (active)
CC1CN(S(=O)(=O)c2cccc3cnccc23)CCN1 (stereo unspecified),inactive,inactive,inactive,,11.2 µM (active),inactive,inactive,inactive,7.94 µM (active),inactive
O=C1O/C(=C/Br)CCC1c1cccc2ccccc12 (stereo unspecified),inactive,inactive,inactive,,,,inactive,inactive,11.2 µM (active),inactive
NCCSSCCN,inactive,inactive,inactive,inactive,inactive,,inactive,inactive,inactive,inactive
CC(C)(C)NCC(O)COc1nsnc1N1CCOCC1 (stereo unspecified),inactive,inactive,inactive,,,inactive,inactive,inactive,,inactive
Fc1ccc(C(OCCCc2cnc[nH]2)c2ccc(F)cc2)cc1,inactive,inactive,inactive,1.58 µM (active),1.26 µM (active),1.26 µM (active),5.01 µM (active),8.91 µM (active),0.794 µM (active),2.51 µM (active)
CCN1/C(=C/C(C)=O)Sc2ccc(OC)cc21,inactive,inactive,inactive,,,,inactive,inactive,14.1 µM (active),

Structure (SMILES),Potency [1],Potency [2],Potency [3],Potency [4],Potency [5],Potency [6],Potency [7],Potency [8],Potency [9],Potency [10]
O=c1[nH]c2cc(Cl)c(Cl)cc2[nH]c1=O,inactive,inactive,inactive,,,2.51 µM (active),,inactive,3.55 µM (active),
NCCCCC(=O)O,inactive,inactive,inactive,inactive,inactive,inactive,inactive,inactive,inactive,inactive
C=CC(N)CCC(=O)O (stereo unspecified),inactive,inactive,inactive,inactive,inactive,inactive,inactive,inactive,inactive,inactive
COc1cc2nc(N3CCN(C(=O)OCc4ccccc4)C(C(=O)NC(C)(C)C)C3)nc(N)c2cc1OC (stereo unspecified),inactive,inactive,inactive,2.82 µM (active),2.82 µM (active),3.16 µM (active),10 µM (active),8.91 µM (active),2.24 µM (active),7.94 µM (active)
NC(CCCP(=O)(O)O)C(=O)O (stereo unspecified),inactive,inactive,inactive,inactive,inactive,inactive,inactive,inactive,inactive,inactive
CCCCCCCCCCCCCCCCCCNC(=O)OCC(COP(=O)([O-])OCC[n+]1ccsc1)OC (stereo unspecified),inactive,inactive,inactive,,11.2 µM (active),,inactive,inactive,,11.2 µM (active)
CN(C)CCC(c1ccc(Cl)cc1)c1ccccn1 (stereo unspecified),inactive,inactive,inactive,,,,inactive,,,inactive
O=C(O)c1cc(=O)c2ccccc2[nH]1,inactive,,inactive,inactive,inactive,inactive,inactive,inactive,inactive,inactive
C=C/C(C)=C/[C@@]1(C)SC(=O)C(C)=C1O,1 µM (active),inactive,,,inactive,inactive,inactive,inactive,inactive,inactive
N[C@@H](CC(=O)O)C(=O)O,inactive,,inactive,inactive,inactive,inactive,inactive,inactive,inactive,inactive
O=Nc1ccc2oc(=O)ccc2c1,inactive,,inactive,12.6 µM (active),,11.2 µM (active),,,,12.6 µM (active)
O=C(O)[C@@H]1C[C@@H](C(=O)O)N1,inactive,,inactive,inactive,inactive,inactive,inactive,inactive,,inactive
N#C/C(=C\c1ccc(O)c(O)c1)C(=O)NCCCc1ccccc1,inactive,,inactive,8.91 µM (active),14.1 µM (active),,11.2 µM (active),,7.08 µM (active),12.6 µM (active)
Cc1cc(NC(=O)Nc2ccc3c(ccn3C)c2)sn1,inactive,inactive,,7.94 µM (active),,,,inactive,7.94 µM (active),12.6 µM (active)
O=C(O)CNC(=O)C(CS)Cc1ccccc1 (stereo unspecified),inactive,,inactive,inactive,inactive,inactive,inactive,inactive,inactive,inactive
O=C(/C=C/c1ccc(O)cc1)c1ccc(O)cc1O,inactive,inactive,,10 µM (active),7.94 µM (active),,12.6 µM (active),,10 µM (active),12.6 µM (active)
CC(=O)SCC[N+](C)(C)C,inactive,inactive,,inactive,inactive,inactive,inactive,inactive,inactive,inactive
O=C(O)c1cc([N+](=O)[O-])ccc1NCCCc1ccccc1,inactive,inactive,,,inactive,inactive,,inactive,,
O=C(O)CCCC[C@@H]1CCSS1,inactive,inactive,,inactive,inactive,inactive,inactive,inactive,inactive,inactive
Brc1c(Br)c(Br)c2n[nH]nc2c1Br,inactive,,inactive,inactive,inactive,inactive,inactive,inactive,,inactive
COc1cccc(OC)c1OCCNCC1COc2ccccc2O1 (stereo unspecified),inactive,,inactive,7.94 µM (active),,,,,3.98 µM (active),
CC(C)NCC(O)COc1cccc2ccccc12 (stereo unspecified),inactive,,inactive,4.47 µM (active),2.51 µM (active),,11.2 µM (active),8.91 µM (active),2.82 µM (active),12.6 µM (active)
CN1CCc2cc(O)c(O)cc2C(c2ccccc2)C1 (stereo unspecified),inactive,,inactive,11.2 µM (active),10 µM (active),,12.6 µM (active),,10 µM (active),12.6 µM (active)
